Source: PubChem BioAssay AID1347073 (National Center for Advancing Translational Sciences (NCATS), 2019)
Screen size: about 45,000 compounds; about 200 (0.44%) were called active. Roughly 7% stayed inconclusive and do not appear here. The entries come from a sample that favours actives as a whole. Unmarked numbers belong to inactive results. The call rests on the fitted dose curve; in most records, active means well fitted activation curve with a large enough effect; inconclusive means small, poorly fitted or top-dose-only effect; inactive means no such curve, though single readings can be large or run the other way.

Test: qHTS of TDP-43 Inhibitors: NCGC Sytravon Library Screen; further: nearly all actives have a fitted effect of over 55% in size; on growth rescue (activation): 0% is about no effect
Settings: yeast TDP-43 toxicity rescue, BacTiter-Glo growth, 24 h; series mostly up to 46.1 µM; growth rescue (activation): at the top concentration
From the text: The goal of this project is to identify new chemical probes capable of reversing the toxicity associated with TDP-43 which is associated with frontotemporal lobar degeneration and amyotrophic lateral sclerosis. These compounds will provide a complementary approach to deciphering the tangled mechanisms of toxicity and protection that we have uncovered through genome-wide genetic screens and are beginning to uncover in a large-scale proteomics analysis with mass spectroscopy. To this end, a miniaturized assay was developed to be screened against the Molecular Libraries Small Molecule Repository (MLSMR) to discover TDP-43 inhibitors. Please note that in the set-up this yeast-based assay compounds that inhibit as TDP-43, have a read-out as activators. NIH Chemical Genomics Center [NCGC] NIH Molecular Libraries Probe Centers Network [MLPCN] Assay Submitter (PI): Susan Lindquist, Whitehead Institute/MIT MLPCN Grant: R21 NS060957
Dispense 2.5 microL yeast galactose medium per 1536-well plate, pin compound, dispense 2.5 microL TDP-43 expressing yeast in galactose medium at OD600=0.02 (pregrown in raffinose medium to mid-log phase) per well, incubate for 24 hr at 30 deg C, and cell growth will be measured using 5 microL of Bactiter/Glo reagent to entire plate and read using Luminescence Protocol in ViewLux.
Potency means the concentration at half of the fitted maximal effect.

**Q.** For CC(C)c1ccc(N(C(=O)c2ccco2)C(C(=O)NC2CCCC2)c2cccnc2)cc1 (centres undefined), which “growth rescue (activation)” value is on record?
**A.** 13.8%

**Q.** With Cc1ccc(-c2noc(CNC(=O)c3ccoc3C)n2)cc1 as the molecule, how does the “growth rescue (activation)” value read?
**A.** -6.36%

**Q.** For S=C(Nc1ccc(Br)cc1Cl)NC1CCN(Cc2ccccc2)CC1, which “growth rescue (activation)” value is on record?
**A.** 1.2%

**Q.** Which Potency does the source give for CCOC(=O)Cc1csc(NC(=O)CSc2ccc(Br)cc2)n1 here?
**A.** 12.6 µM (active)

**Q.** Which “growth rescue (activation)” value does the source give for Cc1ccc(NC(=O)CSc2nnc(CNC(=O)c3ccccc3F)o2)cc1 here?
**A.** -1.92%

**Q.** Which “growth rescue (activation)” value does the source give for O=S(=O)(Nc1ncnc2sccc12)c1cccc(F)c1 here?
**A.** 19.2%

**Q.** For CC(Oc1ccccc1F)C(=O)NN (centres undefined), which “growth rescue (activation)” value is on record?
**A.** 7.92%

**Q.** For CN(C)S(=O)(=O)N1CCN(c2ccc([N+](=O)[O-])cc2)CC1, which “growth rescue (activation)” value is on record?
**A.** 5.23%

**Q.** With O=C(COC(=O)c1ccncc1)Nc1ccc2c(c1)OCO2 as the molecule, how does the “growth rescue (activation)” value read?
**A.** 5.9%

**Q.** For COc1cccc(CNc2nc(C(F)(F)F)nc3ccccc23)c1, which Potency is on record?
**A.** 15.8 µM (active)

**Q.** With CC(C)=CCN1CCN(Cc2ccc(Oc3ncccn3)cc2)CC1CCO (centres undefined) as the molecule, how does the “growth rescue (activation)” value read?
**A.** 2.62%

**Q.** Which “growth rescue (activation)” value does the source give for COc1ccc(-c2n[nH]c(C)c2-c2ccccc2OC)c(O)c1 here?
**A.** -0.59%

**Q.** With Cc1cc(C)cc(NC(=O)CSc2ccccc2)c1 as the molecule, how does the “growth rescue (activation)” value read?
**A.** 13.4%

**Q.** With CCC1CCCCN1C(=O)CSc1nc2c(c(=O)n(C)c(=O)n2C)n1C (centres undefined) as the molecule, how does the “growth rescue (activation)” value read?
**A.** -3.65%

**Q.** With CC(=O)Oc1ccc2c(=O)oc(-c3ccc([N+](=O)[O-])cc3)nc2c1 as the molecule, how does the “growth rescue (activation)” value read?
**A.** 6.06%

**Q.** With O=C(O)C(F)(F)C(NCc1ccccc1)c1ccccc1 (centres undefined) as the molecule, how does the “growth rescue (activation)” value read?
**A.** -7.2%

**Q.** With O=C(CCn1nnc2ccccc2c1=O)N[C@@H](Cc1c[nH]c2ccccc12)C(=O)O as the molecule, how does the “growth rescue (activation)” value read?
**A.** -8.31%

**Q.** For Cc1ccc(C)c(NC(=O)CN(C)C(=O)COc2ccc3ccccc3c2)c1, which “growth rescue (activation)” value is on record?
**A.** -0.898%

**Q.** With CC(=O)N1CCN(C(=O)C2(NC(=O)Nc3ccc(C)cc3)CCCCC2)CC1 as the molecule, how does the “growth rescue (activation)” value read?
**A.** 14.2%

**Q.** With O=C(NC1CC1)C(Cc1ccccc1)NS(=O)(=O)c1ccccc1F (centres undefined) as the molecule, how does the “growth rescue (activation)” value read?
**A.** 5.63%

**Q.** With Cc1ccc(SCC(=O)NNC(=O)c2ccc(S(C)(=O)=O)cc2)cc1 as the molecule, how does the “growth rescue (activation)” value read?
**A.** -21.6%

**Q.** Which “growth rescue (activation)” value does the source give for CCN(CC(=O)NCc1ccco1)S(=O)(=O)c1ccc(F)cc1 here?
**A.** -6%

**Q.** With O=C(CCc1c[nH]c2ccccc12)NCCOc1ccccc1 as the molecule, how does the “growth rescue (activation)” value read?
**A.** -0.599%

**Q.** Which “growth rescue (activation)” value does the source give for COCCCNc1ccn2nc(-c3ccc(CC(C)C)cc3)cc2n1 here?
**A.** -47.9%

**Q.** Which “growth rescue (activation)” value does the source give for CSc1ccc(C(=O)C2CCCN(C(=O)c3ccc(C)nc3)C2)cc1 (centres undefined) here?
**A.** 7.96%

**Q.** For CC(C)(C)SCCNC(=O)c1cccc([N+](=O)[O-])c1, which “growth rescue (activation)” value is on record?
**A.** 3.85%

**Q.** Which “growth rescue (activation)” value does the source give for CC(OC(=O)c1ccc(Cl)cc1O)C(=O)NCCC1=CCCCC1 (centres undefined) here?
**A.** -10.8%

**Q.** With COCCNC(=O)CSc1nc2sccc2c(=O)n1-c1ccccc1 as the molecule, how does the “growth rescue (activation)” value read?
**A.** 1.63%

**Q.** For COCCCNC(=S)N1CCCC(c2nc3cc(C)c(C)cc3[nH]2)C1 (centres undefined), which “growth rescue (activation)” value is on record?
**A.** 8.91%
